In all, about 1,100 compounds went through this assay and about 760 (69%) were called active. The rule behind the calls is not given here. The set was probably picked from earlier hits. Some of the results follow.
Assay: M. tuberculosis growth inhibition, HTS (AID 1259417);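 note: bacteria grown with compound for 5 days at 37 °C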
Settings: stronger effect = higher value, concentration not given here
[1] = M. tuberculosis DsRed fluorescence growth inhibition
[2] = M. tuberculosis growth inhibition

| Compound | inhibition [1] | inhibition [2] |
| --- | --- | --- |
| Cc1cc(C)c2sc(N3CCCC3)nc2c1 | 100% (active) | 99.8% |
| CCOC(=O)COc1ccc(S(=O)(=O)N2CCC(C)CC2)cc1 | 72.7% (active) | 91.2% |
| O=S1(=O)C=CC2ON=C(c3ccc(C(F)(F)F)cc3)C21 (stereo unspecified) | 99.5% (active) | 96.8% |
| CC1CCCN(c2ccc([N+](=O)[O-])s2)C1 (stereo unspecified) | 97.6% (active) | 99.3% |
| O=C1C(Cl)=C(Nc2ccccc2O)C(=O)N1c1ccccc1 | 96% (active) | 94.9% |
| Cc1nn(Cc2ccccc2Cl)c2sc(C(=O)NCc3ccc4c(c3)OCO4)cc12 | -3.53% (inactive) | -15.9% |
| CCCCOc1ccc(S(=O)(=O)Nc2ccc(I)cc2)cc1 | -1.45% (inactive) | 17.1% |
| COC(=O)c1ccc(N2C(=O)CC(N(CCc3ccccc3)C(=S)Nc3ccccc3)C2=O)cc1 (stereo unspecified) | 2.64% (inactive) | -9.4% |
| Cc1ccc2oc(-c3cc(NC(=O)Cc4ccccc4)ccc3Cl)nc2c1 | 88% (active) | 49.9% |
| Cc1cccc(Nc2nnc(SCC(=O)Nc3cccnc3Cl)s2)c1 | 3% (inactive) | 14.2% |
| CCOC(=O)COc1ccc2c(c1)c(C(=O)OCC)c(C)n2CC | 51.2% (active) | 69.6% |
| COc1ccc(SN=C2C(C)=CC(=O)C=C2C)cc1 | 5.38% (inactive) | 20% |
| Cc1ccc(-c2nnc(NC(=O)c3ccc([N+](=O)[O-])o3)o2)c(C)c1 | 97.8% (active) | 98.1% |
| CC1=NN(C(=O)c2cccc(Cl)c2)C(O)(c2ccc(Cl)cc2)C1 (stereo unspecified) | 13.7% (active) | 42.4% |
| Cc1ccc(C)c(-c2nnc(NC(=O)c3ccccc3F)o2)c1 | 80.6% (active) | 85.5% |
| CCOC(=O)c1c(-c2ccc(OC)c(OC)c2)csc1NC(=O)c1cccc(OC)c1OC | 4.18% (inactive) | -8.63% |
| COC(=O)COc1ccc2c(=O)c(-c3ccccc3Cl)coc2c1 | 74% (active) | 94.8% |
| CCOC(=O)CNC(=O)CSc1ncnc2c1nnn2Cc1ccccc1F | 17.3% (inactive) | 22.5% |
| CC(C)COc1ccc(-c2nn(-c3ccccc3)cc2C(=O)Nc2nccs2)cc1 | 2.38% (inactive) | -24.1% |
| CCC(=O)Oc1ccc(C(=O)Nc2cc3oc4ccccc4c3cc2OC)cc1 | 12% (inactive) | 10.7% |

| Compound | inhibition [1] | inhibition [2] |
| --- | --- | --- |
| FC(F)(F)c1cccc(-n2cc(-c3ccccc3)c3c(NCc4cccnc4)ncnc32)c1 | 4.11% (inactive) | -14% |
| N#Cc1ccc(C(=O)Nc2nnc(-c3ccc4c(c3)CCCC4)o2)cc1 | 83.6% (active) | 91.1% |
| CC(C(=O)OCc1ccccc1)n1cnc2scc(-c3ccc(Br)cc3)c2c1=O (stereo unspecified) | -4.93% (inactive) | -4.92% |
| C=CCn1c(O)c(C2=c3ccccc3=NC2=O)sc1=N | -9.61% (inactive) | 14.7% |
| Cc1ccc(-c2csc3nc(SCC(N)=O)n(-c4ccccc4)c(=O)c23)cc1C | 4.1% (inactive) | -0.946% |
| COC(=O)C(C)Sc1nnc(-c2ccc(Br)cc2)o1 (stereo unspecified) | 71.1% (active) | 95.8% |
| C=CCn1c(=NC(=O)c2ccc([N+](=O)[O-])s2)sc2cc(S(N)(=O)=O)ccc21 | 59.9% (active) | 94.9% |
| CSc1ccc2nc(Nc3nc4ccc(NC(C)=O)cc4s3)sc2c1 | 2.19% (inactive) | 1.87% |
| CC(=O)Nc1nc2ccccc2n1Cc1ccccc1 | 81.5% (active) | 85.5% |
| Cc1ccc(-n2cc(-c3ccccc3)c3c(NCc4cccnc4)ncnc32)cc1 | 19.7% (inactive) | -7.61% |
| Cc1ccc(CN=c2c([N+](=O)[O-])nn(-c3cccc(Cl)c3)n2O)cc1 | 99.8% (active) | 100% |
| CCn1c(CNc2ccc(F)cc2)nnc1SCC(=O)OC1CCCCC1 | 0.628% (inactive) | -6.89% |
| O=C(NCCSc1c(-c2ccccc2)[nH]c2ccccc12)c1cc2ccccc2oc1=O | -6.27% (inactive) | -5.81% |
| CCCC(=O)N1CCN(c2ccc(NC(=O)c3ccc(-c4ccc(Cl)cc4)o3)cc2Cl)CC1 | 0.329% (inactive) | -21.3% |
| O=C(Nc1sc2c(c1C(=O)NCc1ccco1)CCC2)c1ccccc1[N+](=O)[O-] | 3.29% (inactive) | -5.87% |
| NC(=O)c1c(NC(=O)c2c(F)c(F)c(F)c(F)c2F)sc2c1CCC2 | 98.9% (active) | 95.4% |
| COC(=O)c1c(NC(=O)c2c(F)cccc2F)sc2c1CCC(C(C)(C)C)C2 (stereo unspecified) | 0.929% (inactive) | -6.55% |
| Cc1ccccc1C(=O)Nc1sc(Cc2ccccc2)c(C)c1C(N)=O | -2.04% (inactive) | -9.31% |
| CCCCOC(=O)COc1ccc2c(=O)c(Oc3ccc(OCC)cc3)c(C)oc2c1 | 31.4% (active) | 83.7% |
| CC(C)(C)c1ccc(OCCN2C(=O)C(=O)c3cc(Br)ccc32)cc1 | -0.55% (inactive) | -12% |

| Compound | inhibition [1] | inhibition [2] |
| --- | --- | --- |
| CC12CCC(C(=O)Oc3cccc4cccnc34)(CC1=O)C2(C)C (stereo unspecified) | 101% (active) | 100% |
| CCOC(=O)CSc1nnc2c3sc4nc(N5CCOCC5)c5c(c4c3ncn12)CC(C)(C)OC5 | 53.1% (active) | 74.9% |
| CCOC(=O)C(C)Sc1ncnc2c1nnn2Cc1ccc(F)cc1 (stereo unspecified) | 2.2% (inactive) | 19% |
| O=C(Oc1cccc2cccnc12)c1ccc(S(=O)(=O)N2CCCCC2)cc1 | 99.4% (active) | 100% |
| O=C(Nc1nnc(-c2cc(Cl)ccc2Cl)o1)c1cccs1 | 83.8% (active) | 82.4% |
| COc1cccc(-n2nnnc2S(C)(=O)=O)c1 | 99.7% (active) | 100% |
| CCOC(=O)c1cc(CC)sc1NC(=O)c1cc2ccccc2oc1=O | 23.7% (active) | 60.6% |
| COc1ccc(C2(CNC(=O)c3cc([N+](=O)[O-])cc([N+](=O)[O-])c3)CCCC2)cc1OC | 98.6% (active) | 94.9% |
| Clc1ccc(OCc2ccccc2Cl)c(CNC2CCCCC2)c1 | 99.2% (active) | 99.3% |
| CCn1c(Sc2ncnc3ccccc23)nc2ccccc21 | 33.7% (active) | 57.9% |
| COC(=O)CSc1nc(N)c2c3c(sc2n1)CCCC3 | 44.7% (active) | 75% |
| O=C(CSc1n[nH]c(-c2ccc(Cl)cc2)n1)Nc1ccc(F)c(Cl)c1 | -0.872% (inactive) | -10.5% |
| CCC1CCCCN1C(=S)NC(=O)c1ccc(F)cc1 (stereo unspecified) | 7.93% (inactive) | 0.813% |
| Cc1cccc2sc(N(CCCn3ccnc3)C(=O)c3ccco3)nc12 | 98.6% (active) | 99.8% |
| Cc1cccc(N2CCN(c3ncnc4sc5c(c34)CCCC5)CC2)n1 | 7.93% (inactive) | -17.2% |
| COC(=O)COc1ccc(NC(=O)COc2ccc(C)cc2C)cc1 | 99.4% (active) | 99.7% |
| N=c1sc(/C=C2\C=Nc3ccccc32)c(O)n1-c1nccs1 | 97.2% (active) | 94.9% |
| N#Cc1ccc(-c2ccc(OCC(N)=O)cc2)cc1 | 17.9% (active) | 86.6% |
